Results published in PubChem BioAssay (NCATS).
Records with an inconclusive call do not appear. The source made the active and inactive calls. Calls follow the shape of the dose curve; as a rule, active = well fitted curve in the direction sought with a large enough effect; inconclusive = small, poorly fitted or top-dose-only effect, or another doubt; inactive = no such curve, though single readings can be large; an effect the other way counts as inactive or inconclusive.

Legend:
[1] = Quantitative High-Throughput drug screen in 47 multiple myeloma cell lines against the NCATS MIPE library collection: FR4_PLB cell viability assay (AID 1918924; also: nearly all actives have a fitted effect of over 35% in size)
Method in brief: (§1)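 Viability readout: CellTiter-Glo luminescence following 5 min room-temperature incubation with reagent. Prior exposure: 48 h, 37C, humidified 5% CO2, 500 cells per well.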

[2] = Quantitative High-Throughput drug screen in 47 multiple myeloma cell lines against the NCATS MIPE library collection: Delta47_JCRB cell viability assay (AID 1918925; also: nearly all actives have a fitted effect of over 45% in size)
Method in brief: (§2)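 CellTiter-Glo luminescence (ATP) after 48 h compound exposure, 37C/5% CO2; 500 cells/well; MIPE 4.0 approved/investigational drugs pinned in; DMSO = 100%, media only = 0% viability.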

[3] = Quantitative High-Throughput drug screen in 47 multiple myeloma cell lines against the NCATS MIPE library collection: EJM_DSMZ cell viability assay (AID 1918926; also: nearly all actives have a fitted effect of over 30% in size)
Method in brief: as §2

[4] = Quantitative High-Throughput drug screen in 47 multiple myeloma cell lines against the NCATS MIPE library collection: AMO1_DSMZ cell viability assay (AID 1918927; also: nearly all actives have a fitted effect of over 30% in size)
Method in brief: as §2

[5] = Quantitative High-Throughput drug screen in 47 multiple myeloma cell lines against the NCATS MIPE library collection: ARP1_JJKsccF8 cell viability assay (AID 1918928; also: nearly all actives have a fitted effect of over 40% in size)
Method in brief: (§3)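 Myeloma cells, 500 per well, were exposed to MIPE 4.0 drugs by pin transfer for 48 h at 37 °C, 5% CO2. Viability was read as ATP luminescence with CellTiter-Glo, normalised to DMSO-only (100%) and medium-only (0%) wells.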

[6] = Quantitative High-Throughput drug screen in 47 multiple myeloma cell lines against the NCATS MIPE library collection: Karpas620_DSMZ cell viability assay (AID 1918959); also: nearly all actives have a fitted effect of over 30% in size
Method in brief: as §1

[7] = Quantitative High-Throughput drug screen in 47 multiple myeloma cell lines against the NCATS MIPE library collection: KMM1_JCRB cell viability assay (AID 1918960); also: nearly all actives have a fitted effect of over 30% in size
Method in brief: as §3

[8] = Quantitative High-Throughput drug screen in 47 multiple myeloma cell lines against the NCATS MIPE library collection: JIM3_ECACC cell viability assay (AID 1918963; also: nearly all actives have a fitted effect of over 35% in size)
Method in brief: as §1

[9] = Quantitative High-Throughput drug screen in 47 multiple myeloma cell lines against the NCATS MIPE library collection: INA6_PLB cell viability assay (AID 1918965; also: nearly all actives have a fitted effect of over 55% in size)
Method in brief: (§4)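 Approved and investigational drugs from MIPE 4.0 were added by pin tool to 500 cells per well. After 48 hours at 37C, ATP-based CellTiter-Glo luminescence indicated remaining viability.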

[10] = Quantitative High-Throughput drug screen in 47 multiple myeloma cell lines against the NCATS MIPE library collection: JJN3_DSMZ cell viability assay (AID 1918966; also: nearly all actives have a fitted effect of over 50% in size)
Method in brief: as §2

[11] = Quantitative High-Throughput drug screen in 47 multiple myeloma cell lines against the NCATS MIPE library collection: Karpas25_ECACC cell viability assay (AID 1918968; also: nearly all actives have a fitted effect of over 35% in size)
Method in brief: as §2

[12] = Quantitative High-Throughput drug screen in 47 multiple myeloma cell lines against the NCATS MIPE library collection: KMS27_JCRB cell viability assay (AID 1918970); also: nearly all actives have a fitted effect of over 30% in size
Method in brief: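 CellTiter-Glo luminescence after 48 h drug exposure at 37 °C; 500 cells/well, 1536-well format, pin-tool compound addition; DMSO = 100%, media-only = 0% viability.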

[13] = Quantitative High-Throughput drug screen in 47 multiple myeloma cell lines against the NCATS MIPE library collection: KMS12BM_JCRB cell viability assay (AID 1918971); also: nearly all actives have a fitted effect of over 35% in size
Method in brief: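 We plated 500 myeloma cells per well, pinned in MIPE 4.0 compounds, and incubated for 48 hours at 37C. ATP was then quantified with CellTiter-Glo, with DMSO and media-only wells defining 100% and 0%.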

[14] = Quantitative High-Throughput drug screen in 47 multiple myeloma cell lines against the NCATS MIPE library collection: KMS12PE_JCRB cell viability assay (AID 1918972); also: nearly all actives have a fitted effect of over 30% in size
Method in brief: as §4

[15] = Quantitative High-Throughput drug screen in 47 multiple myeloma cell lines against the NCATS MIPE library collection: KMS20_JCRB cell viability assay (AID 1918973); also: nearly all actives have a fitted effect of over 45% in size
Method in brief: as §2

[16] = Quantitative High-Throughput drug screen in 47 multiple myeloma cell lines against the NCATS MIPE library collection: ARD_JJKsccE7 cell viability assay (AID 1918929)
Method in brief: as §2

[17] = Quantitative High-Throughput drug screen in 47 multiple myeloma cell lines against the NCATS MIPE library collection: KHM11_PLB cell viability assay (AID 1918962); also: nearly all actives have a fitted effect of over 35% in size
Method in brief: as §1

[18] = Quantitative High-Throughput drug screen in 47 multiple myeloma cell lines against the NCATS MIPE library collection: H1112_PLB cell viability assay (AID 1918967; also: nearly all actives have a fitted effect of over 30% in size)
Method in brief: as §2

[19] = Quantitative High-Throughput drug screen in 47 multiple myeloma cell lines against the NCATS MIPE library collection: Karpas417_ECACC cell viability assay (AID 1918961); conditions: Karpas417 myeloma viability, CellTiter-Glo ATP luminescence, 48 h; viability (% of DMSO): at 45.8 µM (top of the series)
Method in brief: as §4

[20] = Quantitative High-Throughput drug screen in 47 multiple myeloma cell lines against the NCATS MIPE library collection: JIM1_ECACC cell viability assay (AID 1918964)
Method in brief: as §2

Measured: Potency
Potency is read from the fitted curve at half-maximal effect.

Cn1cncc1[C@@](N)(c1ccc(Cl)cc1)c1ccc2c(c1)c(-c1cccc(Cl)c1)cc(=O)n2C
active: [1] 20.9 µM | [2] 6.62 µM | [3] 14.8 µM | [4] 7.43 µM | [5] 0.469 µM | [6] 5.9 µM | [7] 9.35 µM | [8] 16.6 µM | [9] 4.69 µM | [10] 8.33 µM | [11] 4.18 µM | [12] 7.43 µM | [13] 14.8 µM | [14] 3.32 µM | [15] 11.8 µM

CN1CCN(c2cc(C(=O)Nc3ccc4c(c3)-c3c(c(C(N)=O)nn3-c3ccc(F)cc3)CC4)c(Cl)cn2)CC1
active: [1] 16.6 µM | [2] 0.935 µM | [3] 0.833 µM | [4] 7.43 µM | [16] 16.6 µM | [6] 23.5 µM | [7] 20.9 µM | [17] 5.9 µM | [8] 6.62 µM | [9] 1.05 µM | [10] 0.235 µM | [18] 2.35 µM | [11] 2.35 µM | [12] 7.43 µM | [13] 23.5 µM | [14] 20.9 µM | [15] 2.96 µM

Cc1ccc(NC(=O)C2(c3ccc4c(c3)OC(F)(F)O4)CC2)nc1-c1cccc(C(=O)O)c1
active: [1] 0.0469 µM | [2] 0.0526 µM | [3] 0.0833 µM | [5] 0.0264 µM | [16] 0.0469 µM | [6] 0.166 µM | [7] 0.059 µM | [19] 0.0469 µM | [17] 0.0662 µM | [8] 0.118 µM | [20] 41.8 nM | [10] 0.148 µM | [18] 0.118 µM | [12] 0.0469 µM | [13] 0.0296 µM | [14] 0.0418 µM | [15] 0.0833 µM

Nc1nc(Nc2ccc(S(N)(=O)=O)cc2)nn1C(=O)c1c(F)cccc1F
active: [1] 4.18 µM | [2] 2.64 µM | [3] 6.62 µM | [5] 9.35 µM | [16] 5.26 µM | [6] 5.9 µM | [7] 4.18 µM | [19] 3.32 µM | [17] 2.96 µM | [8] 7.43 µM | [9] 1.48 µM | [10] 5.26 µM | [18] 8.33 µM | [11] 6.62 µM | [12] 4.18 µM | [13] 5.9 µM | [14] 6.62 µM | [15] 4.18 µM

COc1cccc(Nc2c(C(N)=O)cnc3c(C)cc(S(=O)(=O)c4cccc(C(=O)N(C)C)c4)cc23)c1
active: [4] 12.9 µM | [16] 12.9 µM | [7] 10.2 µM | [14] 12.9 µM
inactive: [1] | [2] | [3] | [8] | [13]

CCCn1c(=O)c2[nH]c(-c3cnn(Cc4cccc(C(F)(F)F)c4)c3)nc2n(CC)c1=O
inactive: [2] | [4] | [6] | [17] | [8] | [18] | [11]
active: [1] 5.9 µM | [3] 14.8 µM | [7] 1.66 µM | [10] 5.9 µM

Cc1c(CN2CCN(S(C)(=O)=O)CC2)sc2c(N3CCOCC3)nc(-c3cnc(N)nc3)nc12
active: [1] 0.105 µM | [2] 0.0105 µM | [3] 0.105 µM | [4] 0.0935 µM | [5] 0.0083 µM | [6] 0.0662 µM | [17] 0.0332 µM | [8] 0.0662 µM | [20] 18.7 nM | [9] 0.264 µM | [10] 0.0469 µM | [18] 1.18 µM | [13] 0.0132 µM | [15] 0.0372 µM

CNC(=O)c1ccc(N2C(=S)N(c3cnc(C#N)c(C(F)(F)F)c3)C(=O)C23CCC3)cc1F
active: [1] 14.8 µM | [2] 0.743 µM | [3] 0.166 µM | [4] 0.332 µM | [16] 2.09 µM | [6] 2.35 µM | [7] 2.09 µM | [19] 1.05 µM | [17] 2.09 µM | [8] 2.96 µM | [9] 2.09 µM | [10] 3.32 µM | [18] 0.833 µM | [12] 4.69 µM | [13] 13.2 µM | [14] 2.96 µM | [15] 2.35 µM

Cc1cc(Nc2cc(CN3CCOCC3)c3nc(C)c(Cc4ccc(Cl)cc4F)n3n2)n[nH]1
active: [1] 7.43 µM | [2] 10.5 µM | [3] 16.6 µM | [4] 0.526 µM | [5] 13.2 µM | [8] 4.69 µM | [9] 2.35 µM | [10] 18.7 µM | [18] 23.5 µM | [13] 5.26 µM | [15] 5.26 µM

COc1cc(C)c(Sc2cnc(NC(=O)c3ccc(CNC(C)C(C)C)cc3)s2)cc1C(=O)N1CCN(C(C)=O)CC1 (stereo unspecified)
active: [1] 14.8 µM | [2] 2.35 µM | [3] 16.6 µM | [5] 16.6 µM | [17] 18.7 µM | [8] 4.18 µM | [9] 18.7 µM | [10] 16.6 µM | [18] 14.8 µM | [11] 4.69 µM | [13] 14.8 µM
inactive: [4] | [6] | [7] | [20] | [12] | [14]
